# Only some compounds are listed: those with a hit (about 3.1% of all), similar ones and a draw of the others.
# esBAF inh – SWI/SNF esBAF complex inhibition. mouse ES cells, Bmi1-luciferase knock-in reporter, 24 h; 100% = twice the neutral-well signal. AID 602393. reporter increase, % at 12.5 µM. actives 2% (n = 350,000); in the data active = activation above about 40%; inconclusive = no clear call, values can overlap the other calls;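 also: 0% = median of the plate's neutral control wells and 100% = double that signal; a rise in the Bmi1 reporter signal indicates esBAF inhibition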
# MITF act – increases MITF-driven TRPM1 promoter luciferase signal; actives 0.75% (n = 300,000); SK-MEL-5 TRPM1-promoter luciferase, 24 h; % of positive control, neutral wells = 0; activation, % at 12.5 µM;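 active = mean activation of at least 80% with every replicate also reaching 80%; inconclusive = mean reaches 80% but some replicate falls short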;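 also: 0% = neutral control wells and 100% = parthenolide positive control wells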
# C2C12 statin – suppression of simvastatin myotoxicity. C2C12 myotubes + simvastatin, ATP luminescence, 48 h; scaled: DMSO 0, geranylgeraniol control 100. rescue of ATP level, % at 7.49 µM. actives 0.78% (n = 330,000). AID 602340;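 active = mean ATP rescue above about 67%, or every replicate alone reaching that limit, limit read from the data, passing the limit was not always enough; inconclusive = no clear call, values can overlap the other calls; inactive = mean under the limit and some replicate under it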;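 also: myotubes were challenged with 10 µM simvastatin during compound exposure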
# Rtt109 Vps75 – inhibitors of Candida albicans Rtt109/Vps75 histone acetyltransferase. AID 540336. inhibition, % at 34.9 µM. Q5AAJ8. actives 0.16% (n = 330,000). purified Rtt109/Vps75, ThioGlo CoA-SH fluorescence, 4 h;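 active = inhibition of at least 50% in every replicate; inconclusive = best replicate reaches 50% inhibition but some replicates fall short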
# Target sequence (Q5AAJ8 whole entry, looked up): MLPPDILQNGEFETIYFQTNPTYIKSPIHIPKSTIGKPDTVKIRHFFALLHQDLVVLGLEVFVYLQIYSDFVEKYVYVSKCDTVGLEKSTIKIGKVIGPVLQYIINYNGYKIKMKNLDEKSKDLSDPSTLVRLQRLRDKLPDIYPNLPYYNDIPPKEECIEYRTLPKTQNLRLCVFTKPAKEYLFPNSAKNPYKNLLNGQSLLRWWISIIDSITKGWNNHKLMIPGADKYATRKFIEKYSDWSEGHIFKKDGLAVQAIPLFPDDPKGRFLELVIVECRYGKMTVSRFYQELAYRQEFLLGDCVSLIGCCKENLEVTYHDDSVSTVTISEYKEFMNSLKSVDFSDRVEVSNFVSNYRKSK
# Wnt act – activates Wnt/beta-catenin signaling in a reporter cell assay | activation, % at 9.35 µM | actives 1.2% (n = 300,000) | activator, plate reader; in the data active = activation above about 30%, passing the limit was not always enough; inconclusive = no clear call, values can overlap the other calls;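 also: 0% = neutral control wells and 100% = positive control wells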
# esBAF Ring1 qPCR – de-represses Ring1 in mouse ESCs, confirming esBAF inhibition; fold change at 33 µM; shares compounds with esBAF inh; AID 743176; mouse ESC E14, Ring1 mRNA RT-qPCR fold change; 550 tested, under 10 active;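 active = Ring1 gene expression raised more than 2-fold over untreated cells in both replicates at either tested dose; inconclusive = only one replicate above 2-fold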;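 also: Ring1 transcript normalised to actin housekeeping signal by TaqMan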
# esBAF Fgf4 qPCR – represses Fgf4 in mouse ESCs, confirming esBAF inhibition; mouse ESC E14, Fgf4 mRNA qPCR fold change; hits give low values; shares compounds with esBAF inh; actives 4% (n = 550); Fgf4 expression fold change at 33 µM;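 active = Fgf4 expression under 0.8 fold of control in both repeat measurements at one or both tested doses; inconclusive = under 0.8 fold in just a single repeat measurement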;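 also: Fgf4 transcript normalised to actin in duplex TaqMan qPCR; cells exposed to compound for 24 h before lysis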
# Bmi1 derepress – de-represses Bmi1 in mouse ESCs, confirming esBAF inhibition. 550 tested, under 10 active. shares compounds with esBAF inh. mouse ESE14 ES cells, Bmi1 mRNA qPCR fold; hits give high values. fold change at 33 µM;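 active = Bmi1 expression fold change above 6 at either tested concentration, seen in replicate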;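 also: higher fold means more Bmi1 de-repression and stronger esBAF inhibition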
# A549 tox SP – kills or reduces viability of A549 cells; shares compounds with esBAF inh; A549 cytotoxicity, plate reader; 550 tested, under 10 active; cell viability change % (negative = cytotoxic), % at 25 µM, hits read low; call rule not given here
# HepG2 tox SP – cytotoxicity in HepG2 cells; shares compounds with esBAF inh; plate reader; hits give low values; activity change, negative = inhibition, % at 25 µM; actives 4% (n = 550); in the data active = activity change below about -50%
# HEK293 tox SP – cytotoxicity in HEK293 cells; shares compounds with esBAF inh; plate reader; activity change, negative = inhibition, % at 25 µM, hits read low; actives 3% (n = 550); AID 743190; in the data active = activity change below about -38%, passing the limit was not always enough
# Active calls of the source: *; u = inconclusive; x = not tested or not shown.
SMILES,esBAF inh,MITF act,C2C12 statin,Rtt109 Vps75,Wnt act,esBAF Ring1 qPCR,esBAF Fgf4 qPCR,Bmi1 derepress,A549 tox SP,HepG2 tox SP,HEK293 tox SP
Cc1ccc(OCn2c(=O)sc3ccccc32)cc1,66.1*,74.1,0.7,10.0,16.8,1.12,1.23,1.43,-10.3,-10.6,-15.6
CCCNC(=O)N(C)C[C@H]1Oc2cc(-c3ccccc3F)ccc2S(=O)(=O)N([C@H](C)CO)C[C@H]1C,-3.0,x,3.1,x,x,x,x,x,x,x,x
C[C@@H]1CN([C@@H](C)CO)C(=O)c2cc(NC(=O)c3ccncc3)ccc2O[C@H]1CN(C)Cc1ccc(Oc2ccccc2)cc1,-1.8,x,-77.7,x,x,x,x,x,x,x,x
Cc1cccc(Oc2ccc(Cl)cc2N)c1,72.0*,49.1,1.4,-1.4,7.4,1.16,1.05,1.46,-10.2,-10.6,-1.0
COc1ccccc1N1C(=O)S/C(=C\c2ccc(C)s2)C1=O,73.1*,x,-5.1,1.1,9.8,1.01,u,1.47,-3.3,-21.5,-0.7
Cc1csc(-c2ccc3cc(Cl)cc(Cl)c3n2)n1,70.9*,x,-8.6,x,3.8,1.15,0.972,1.55,-10.5,27.5,-11.3
Cc1noc(C)c1NC(=O)Nc1ccc2c(c1)CC(=O)N([C@H](C)CO)C[C@@H](C)[C@H](CN(C)Cc1ccc(Oc3ccccc3)cc1)O2,14.5,x,9.8,x,x,x,x,x,x,x,x
CCCc1cn(CC[C@@H]2CC[C@H](NS(=O)(=O)c3ccccc3Cl)[C@@H](CO)O2)nn1,-1.3,x,3.1,x,x,x,x,x,x,x,x
Fc1ccc(-n2c(-c3ccco3)nc3nc4ccccc4nc32)cc1,-7.1,2.9,-12.1,-0.7,x,x,x,x,x,x,x
COc1ccc2c(c1)nc(-c1cccc(Br)c1)c(=O)n2C(c1ccccn1)c1nc2ccccc2[nH]1 (stereo not given),72.4*,x,4.8,x,-0.1,1.39,1.05,2.05,0.6,-17.2,5.6
COc1ccc(-c2cc(C(=O)Nc3cccnc3)no2)cc1OC,65.0*,86.8*,8.5,12.7,29.4,1.35,u,1.86,-3.0,-19.5,0.5
CN1C(=O)c2cc(NC(=O)c3ccc(F)cc3)ccc2OC[C@@H]2O[C@H](CC(=O)NCC3CCCCC3)CC[C@@H]21,31.1,x,8.5,x,x,x,x,x,x,x,x
C[C@@H]1CN([C@@H](C)CO)C(=O)c2cc(NC(=O)Nc3ccc4c(c3)OCO4)ccc2O[C@H]1CN(C)Cc1ccc(Cl)c(Cl)c1,4.8,x,-72.7,x,x,x,x,x,x,x,x
CCC(=O)N(C)C[C@@H]1[C@@H](c2ccc(C3=CCCCC3)cc2)[C@H](CO)N1C(C)=O,-1.1,x,11.6,x,x,x,x,x,x,x,x
Cc1ccc(C)c(NC(=O)c2cc(-c3cc(C)c(C)cc3O)n[nH]2)c1,57.4*,99.9*,-59.3,-5.5,11.1,1.35,0.843,1.56,-3.4,-16.1,-2.2
O=C(NC1CCCC1)c1cc(-c2ccccc2O)on1,60.6*,106.0*,-46.6,1.9,2.0,1.29,0.803,1.42,-13.1,9.3,-5.9
Cc1csc(SCCN2C(=O)c3ccccc3C2=O)n1,65.0*,74.4,11.3,-3.5,16.0,1.22,1.02,1.62,-5.9,-0.2,-7.1
O=C(C[C@@H]1C[C@H]2c3cc(NC(=O)Nc4ccccc4)ccc3O[C@H]2[C@H](CO)O1)NCc1cccc(F)c1,4.3,x,9.4,x,x,x,x,x,x,x,x
COc1cccc(NC(=O)N[C@H]2C=C[C@@H](CC(=O)N3CCOCC3)O[C@@H]2CO)c1,-1.8,x,-15.5,x,x,x,x,x,x,x,x
COc1ccc(S(=O)(=O)Nc2ccc3c(c2)C(=O)N([C@@H](C)CO)C[C@@H](C)[C@H](CN(C)S(=O)(=O)c2c(C)noc2C)OCCCC[C@H](C)O3)cc1,0.7,x,x,x,x,x,x,x,x,x,x
COc1ccc2c(c1)CC/C(=C/c1ccccn1)C2=O,67.8*,46.2,3.0,-0.5,25.6,1.1,0.375*,4.98,-4.0,-15.5,-21.8
C[C@@H]1CN([C@@H](C)CO)S(=O)(=O)c2ccc(-c3ccccc3F)cc2O[C@H]1CN(C)Cc1cccnc1,6.2,x,-54.8,x,x,x,x,x,x,x,x
Fc1ccc(CSc2ccc(-c3cccs3)nn2)cc1,69.2*,32.1,-8.9,4.4,15.8,1.16,u,1.45,-5.9,-7.2,-6.6
CC1CCc2sc(C(=O)NC3CCCCC3)cc2C1 (stereo not given),75.4*,x,-1.1,-10.8,54.4*,1.25,0.933,1.39,-5.8,-17.0,-8.8
COCC(=O)Nc1ccc2c(c1)C(=O)N(C)C[C@H](OC)[C@@H](C)CN(C(=O)c1ccccc1)[C@@H](C)CO2,-3.5,x,-6.0,x,x,x,x,x,x,x,x
SMILES,esBAF inh,MITF act,C2C12 statin,Rtt109 Vps75,Wnt act,esBAF Ring1 qPCR,esBAF Fgf4 qPCR,Bmi1 derepress,A549 tox SP,HepG2 tox SP,HEK293 tox SP
COc1cccc(-c2cc(C(=O)NC3CCCCC3)no2)c1,59.4*,115.3*,-51.4,-7.4,4.1,1.23,0.877,1.36,-4.0,-17.9,-6.0
O=C(CCc1c[nH]c2ccccc12)N1CCCC1,4.3,13.3,10.9,-0.9,3.4,x,x,x,x,x,x
CCOc1ccccc1-n1nnnc1SCC(=O)NC(=O)NCc1ccco1,5.0,-3.7,-4.8,-3.1,-2.2,x,x,x,x,x,x
CSc1cccc(NC(=O)N2CCc3ccc(NC(=O)c4ccccn4)cc3C2)c1,60.0*,71.9,6.1,6.5,21.1,0.926,1.01,1.25,-24.5,-17.8,-16.9
C[C@@H]1CN([C@H](C)CO)C(=O)c2cccc(NS(=O)(=O)c3ccc(F)cc3)c2O[C@H]1CN(C)S(=O)(=O)c1cn(C)cn1,-3.1,x,-2.1,x,x,x,x,x,x,x,x
COc1ccc(NC(=O)Nc2cccc(C)n2)cc1,66.4*,68.4,7.2,-0.4,21.0,1.06,0.878,2,-1.2,-0.7,-7.3
Oc1cccc(C=NNc2ccccn2)c1,75.6*,13.7,6.4,-2.0,0.2,0.958,0.922,1.71,1.4,-19.7,4.8
CCOC(=O)c1ccc(N/C=C/C(=O)c2ccc(OC)cc2)cc1,u,21.2,21.2,x,x,x,x,x,x,x,x
CN(C)S(=O)(=O)c1cccc(C(=O)Nc2ccc(Cl)cn2)c1,63.2*,63.5,6.2,12.7,17.2,1.23,0.92,1.39,-1.1,-19.0,-0.1
O=C(Cc1ccccn1)c1ccc(Cl)cc1,100.0*,104.0*,-5.2,-5.7,20.5,1.16,0.868,1.63,-5.6,2.0,-7.4
COc1cccc(S(=O)(=O)N(C)C[C@H]2Oc3cc(C#CCC(C)C)ccc3S(=O)(=O)N([C@@H](C)CO)C[C@@H]2C)c1,7.1,x,-25.8,x,x,x,x,x,x,x,x
Oc1c(C=Nc2ccccc2)sc(=S)n1Cc1ccccc1,13.6,7.4,8.9,3.5,2.5,x,x,x,x,x,x

# Assay outcomes (PubChem)
